Assay results taken from ChEMBL document CHEMBL1961873, “Compounds: GSK PKIS; Assays: Nanosyn kinase panel” (2012).

What was measured:
[1] = molecular target: Casein kinase I isoform gamma-2 (Homo sapiens) (UniProt P78368); settings: at 1 µM
[2] = molecular target: Casein kinase I isoform gamma-3 (Homo sapiens) (UniProt Q9Y6M4); settings: at 0.1 µM
[3] = molecular target: Casein kinase I isoform gamma-3 (Homo sapiens) (UniProt Q9Y6M4); settings: at 1 µM
[4] = molecular target: Cyclin-dependent kinase 1 (Homo sapiens) (UniProt P06493); settings: at 0.1 µM
[5] = molecular target: Cyclin-dependent kinase 1 (Homo sapiens) (UniProt P06493); settings: at 1 µM
[6] = molecular target: Cyclin-dependent kinase 2 (Homo sapiens) (UniProt P24941); settings: at 0.1 µM
[7] = molecular target: Cyclin-dependent kinase 2 (Homo sapiens) (UniProt P24941); settings: at 1 µM
[8] = molecular target: Cyclin-dependent kinase 2 (Homo sapiens) (UniProt P24941); settings: at 0.1 µM; remark: listed apart in the source
[9] = molecular target: Cyclin-dependent kinase 2 (Homo sapiens) (UniProt P24941); settings: at 1 µM; remark: listed apart in the source
[10] = molecular target: T1, CDK3/Cyclin E (Homo sapiens) (UniProt P24864+Q00526); settings: at 0.1 µM
[11] = molecular target: T1, CDK3/Cyclin E (Homo sapiens); settings: at 1 µM
[12] = molecular target: Cyclin-dependent kinase 4 (Homo sapiens) (UniProt P11802); settings: at 0.1 µM
[13] = molecular target: Cyclin-dependent kinase 4 (Homo sapiens) (UniProt P11802); settings: at 1 µM
[14] = molecular target: Cyclin-dependent kinase 5 (Homo sapiens) (UniProt Q00535); settings: at 0.1 µM
[15] = molecular target: Cyclin-dependent kinase 5 (Homo sapiens) (UniProt Q00535); settings: at 1 µM
[16] = molecular target: Cyclin-dependent kinase 6 (Homo sapiens) (UniProt Q00534); settings: at 0.1 µM
[17] = molecular target: Cyclin-dependent kinase 6 (Homo sapiens) (UniProt Q00534); settings: at 1 µM
[18] = molecular target: Dual specificity protein kinase CLK2 (Homo sapiens) (UniProt P49760); settings: at 0.1 µM
[19] = molecular target: Dual specificity protein kinase CLK2 (Homo sapiens) (UniProt P49760); settings: at 1 µM
[20] = molecular target: Dual specificity protein kinase CLK3 (Homo sapiens) (UniProt P49761); settings: at 0.1 µM
Dual specificity protein kinase CLK3 (Homo sapiens), sequence (P49761 whole entry, looked up): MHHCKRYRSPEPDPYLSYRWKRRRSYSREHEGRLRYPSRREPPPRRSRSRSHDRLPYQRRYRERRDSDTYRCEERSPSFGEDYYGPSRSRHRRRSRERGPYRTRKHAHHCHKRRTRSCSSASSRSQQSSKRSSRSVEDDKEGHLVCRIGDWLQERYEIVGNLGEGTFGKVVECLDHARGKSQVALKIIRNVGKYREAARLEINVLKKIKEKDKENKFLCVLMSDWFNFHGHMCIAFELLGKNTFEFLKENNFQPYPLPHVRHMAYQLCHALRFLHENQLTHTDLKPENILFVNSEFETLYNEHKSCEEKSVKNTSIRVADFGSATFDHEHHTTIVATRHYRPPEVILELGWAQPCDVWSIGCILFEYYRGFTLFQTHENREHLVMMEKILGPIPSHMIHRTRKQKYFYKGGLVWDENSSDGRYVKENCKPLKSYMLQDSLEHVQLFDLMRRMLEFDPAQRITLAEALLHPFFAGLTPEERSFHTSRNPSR

Cyclin-dependent kinase 4 (Homo sapiens), sequence (P11802 whole entry): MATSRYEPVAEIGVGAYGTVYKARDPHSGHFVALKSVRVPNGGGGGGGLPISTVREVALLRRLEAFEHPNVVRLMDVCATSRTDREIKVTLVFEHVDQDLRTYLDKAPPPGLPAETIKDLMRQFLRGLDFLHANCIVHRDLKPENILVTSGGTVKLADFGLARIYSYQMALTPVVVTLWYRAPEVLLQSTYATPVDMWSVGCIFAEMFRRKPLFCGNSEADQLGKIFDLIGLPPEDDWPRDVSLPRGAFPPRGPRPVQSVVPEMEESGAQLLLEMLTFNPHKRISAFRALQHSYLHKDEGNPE
Cyclin-dependent kinase 5 (Homo sapiens), sequence (Q00535 whole entry, looked up): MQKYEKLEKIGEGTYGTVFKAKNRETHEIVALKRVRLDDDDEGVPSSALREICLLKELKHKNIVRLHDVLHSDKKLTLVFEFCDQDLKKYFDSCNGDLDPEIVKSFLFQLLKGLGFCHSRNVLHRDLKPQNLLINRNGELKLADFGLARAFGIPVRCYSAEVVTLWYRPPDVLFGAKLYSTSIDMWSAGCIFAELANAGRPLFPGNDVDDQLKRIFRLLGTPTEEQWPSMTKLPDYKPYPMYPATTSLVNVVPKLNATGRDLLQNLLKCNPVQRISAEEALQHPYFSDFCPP
Cyclin-dependent kinase 6 (Homo sapiens), sequence (Q00534 whole entry): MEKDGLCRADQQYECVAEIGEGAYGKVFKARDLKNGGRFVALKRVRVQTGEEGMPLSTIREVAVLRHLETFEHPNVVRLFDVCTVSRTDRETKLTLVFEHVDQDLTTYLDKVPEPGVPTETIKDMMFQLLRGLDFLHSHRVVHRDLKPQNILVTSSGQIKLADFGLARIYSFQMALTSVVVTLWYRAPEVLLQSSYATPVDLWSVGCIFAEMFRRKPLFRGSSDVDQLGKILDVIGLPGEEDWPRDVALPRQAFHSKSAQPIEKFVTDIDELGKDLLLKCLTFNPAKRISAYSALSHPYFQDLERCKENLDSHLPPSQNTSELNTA
Dual specificity protein kinase CLK2 (Homo sapiens), sequence (P49760 whole entry, looked up): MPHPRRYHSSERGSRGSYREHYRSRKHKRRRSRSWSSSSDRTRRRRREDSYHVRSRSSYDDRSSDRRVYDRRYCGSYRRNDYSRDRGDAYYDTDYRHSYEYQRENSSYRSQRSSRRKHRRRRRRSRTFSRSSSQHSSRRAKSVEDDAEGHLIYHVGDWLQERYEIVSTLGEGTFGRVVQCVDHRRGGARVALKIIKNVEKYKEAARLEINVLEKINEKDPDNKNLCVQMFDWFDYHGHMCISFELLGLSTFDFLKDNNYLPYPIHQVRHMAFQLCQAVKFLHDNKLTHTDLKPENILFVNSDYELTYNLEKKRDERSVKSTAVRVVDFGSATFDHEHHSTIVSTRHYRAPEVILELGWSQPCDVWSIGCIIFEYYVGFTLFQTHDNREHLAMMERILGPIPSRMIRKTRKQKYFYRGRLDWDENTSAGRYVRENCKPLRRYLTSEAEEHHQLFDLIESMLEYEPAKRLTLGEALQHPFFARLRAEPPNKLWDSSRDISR
Casein kinase I isoform gamma-2 (Homo sapiens), sequence (P78368 whole entry, looked up, canonical isoform): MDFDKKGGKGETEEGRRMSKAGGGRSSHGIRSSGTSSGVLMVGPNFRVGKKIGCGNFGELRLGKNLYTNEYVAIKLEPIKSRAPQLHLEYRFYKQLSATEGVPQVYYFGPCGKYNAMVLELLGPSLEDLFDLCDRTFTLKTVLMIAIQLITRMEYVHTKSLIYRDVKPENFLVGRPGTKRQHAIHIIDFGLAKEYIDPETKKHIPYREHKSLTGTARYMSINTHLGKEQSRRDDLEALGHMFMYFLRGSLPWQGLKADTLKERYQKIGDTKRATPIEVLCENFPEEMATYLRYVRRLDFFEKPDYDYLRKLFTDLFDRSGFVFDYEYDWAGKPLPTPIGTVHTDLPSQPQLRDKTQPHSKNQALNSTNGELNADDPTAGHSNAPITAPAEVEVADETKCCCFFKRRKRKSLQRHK
Casein kinase I isoform gamma-3 (Homo sapiens), sequence (Q9Y6M4 whole entry, looked up, canonical isoform): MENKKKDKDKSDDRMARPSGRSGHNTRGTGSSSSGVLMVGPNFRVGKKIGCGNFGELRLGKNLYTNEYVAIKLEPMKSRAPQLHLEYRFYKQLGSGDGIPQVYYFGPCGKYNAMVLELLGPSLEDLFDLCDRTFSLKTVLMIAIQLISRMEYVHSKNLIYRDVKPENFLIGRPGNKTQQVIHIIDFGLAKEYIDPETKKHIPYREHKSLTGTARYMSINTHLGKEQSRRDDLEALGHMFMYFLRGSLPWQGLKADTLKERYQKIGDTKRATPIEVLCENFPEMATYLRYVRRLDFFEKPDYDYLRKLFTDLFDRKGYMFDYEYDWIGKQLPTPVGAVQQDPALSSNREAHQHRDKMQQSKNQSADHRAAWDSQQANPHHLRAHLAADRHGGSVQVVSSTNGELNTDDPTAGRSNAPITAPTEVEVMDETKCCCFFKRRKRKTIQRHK
Cyclin-dependent kinase 1 (Homo sapiens), sequence (P06493 whole entry, looked up): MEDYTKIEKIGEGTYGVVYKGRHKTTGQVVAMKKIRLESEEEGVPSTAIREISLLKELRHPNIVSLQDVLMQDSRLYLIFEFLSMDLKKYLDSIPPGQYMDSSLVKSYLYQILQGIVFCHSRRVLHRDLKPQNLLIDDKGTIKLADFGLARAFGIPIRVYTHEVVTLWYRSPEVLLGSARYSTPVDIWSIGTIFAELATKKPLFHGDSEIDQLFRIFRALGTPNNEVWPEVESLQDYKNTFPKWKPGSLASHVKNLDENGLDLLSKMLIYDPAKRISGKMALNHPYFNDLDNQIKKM
T1 sequence (P24864 whole entry, looked up): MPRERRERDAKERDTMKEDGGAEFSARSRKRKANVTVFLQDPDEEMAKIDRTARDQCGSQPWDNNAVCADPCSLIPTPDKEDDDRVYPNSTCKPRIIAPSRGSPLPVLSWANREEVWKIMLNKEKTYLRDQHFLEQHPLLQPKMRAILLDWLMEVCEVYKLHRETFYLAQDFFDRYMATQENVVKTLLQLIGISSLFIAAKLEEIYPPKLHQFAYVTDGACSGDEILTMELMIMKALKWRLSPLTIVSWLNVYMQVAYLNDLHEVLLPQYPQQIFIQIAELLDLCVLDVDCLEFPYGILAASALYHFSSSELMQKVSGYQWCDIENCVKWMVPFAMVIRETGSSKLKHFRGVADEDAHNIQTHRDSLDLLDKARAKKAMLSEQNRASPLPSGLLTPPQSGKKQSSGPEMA
T1 sequence (Q00526 whole entry, looked up): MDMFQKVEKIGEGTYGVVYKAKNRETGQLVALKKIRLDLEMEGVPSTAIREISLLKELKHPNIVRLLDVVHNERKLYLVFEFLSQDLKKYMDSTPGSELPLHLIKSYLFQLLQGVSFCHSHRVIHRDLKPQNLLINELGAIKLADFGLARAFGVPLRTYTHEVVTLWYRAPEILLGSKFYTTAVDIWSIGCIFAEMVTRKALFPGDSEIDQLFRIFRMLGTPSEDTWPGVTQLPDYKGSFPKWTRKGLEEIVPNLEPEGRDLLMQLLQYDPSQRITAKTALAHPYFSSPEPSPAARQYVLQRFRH

Row | Structure (SMILES) | inhibition [1] [%] | inhibition [2] [%] | inhibition [3] [%] | inhibition [4] [%] | inhibition [5] [%] | inhibition [6] [%] | inhibition [7] [%] | inhibition [8] [%] | inhibition [9] [%] | inhibition [10] [%] | inhibition [11] [%] | inhibition [12] [%] | inhibition [13] [%] | inhibition [14] [%] | inhibition [15] [%] | inhibition [16] [%] | inhibition [17] [%] | inhibition [18] [%] | inhibition [19] [%] | inhibition [20] [%]
1 | NS(=O)(=O)c1ccc(N/C=C2\C(=O)Nc3ccc4ncsc4c32)cc1 | 11.1 | 5.65 | 14.4 | 25 | 62.4 | 82.7 | 94.4 | 70.8 | 75 | 75.5 | 94.7 | 30.7 | 64.6 | 60.7 | 72.8 | 36.8 | 69 | 11.6 | 64.1 | 1.81
2 | CCn1c(-c2nonc2N)nc2c(C#CCN)ncc(OCCCN)c21 | -2.49 | -1.84 | -2.94 | 3.69 | 2.18 | 0.26 | 0.59 | 2.03 | 2.69 | 2.51 | 2.11 | -2.32 | -2.14 | 1.95 | 1.6 | 0.56 | -5.81 | 1.13 | 0.74 | -0.24
3 | COc1cccc(COc2cc(-n3cnc4ccccc43)sc2C(N)=O)c1 | 1.17 | 0.42 | 1.21 | 0.45 | -0.26 | 0.15 | -0.04 | -0.91 | -0.85 | -1.38 | -2.65 | 0.26 | 1.36 | -0.51 | -0.16 | -4.03 | -1 | 0.48 | 1.3 | -0.79
4 | NC(=O)c1sc(-n2cnc3cc(C(F)(F)F)ccc32)cc1OCc1ccccc1Br | 0.89 | 1.52 | 1.06 | 0.9 | 4.47 | 0.47 | 2.92 | 0.99 | 3.19 | -1.34 | -2.44 | 1.17 | 2.92 | 0.88 | 2.08 | -0.56 | -1.42 | 0.89 | 0.1 | -0.27
5 | COc1cccc(-n2ncc3c(N/N=C/c4ccncc4)ncnc32)c1 | 9.79 | 5.28 | 6.59 | 45 | 81.8 | 47 | 76.8 | 24.6 | 65.2 | 12.2 | 49.4 | 16.5 | 52.6 | 39.7 | 78.8 | 15.4 | 51.1 | 4.97 | 35 | 4.27
6 | CCn1c(-c2nonc2N)nc2c(C#CC(C)(C)O)nc(O[C@@H](CN)c3ccccc3)cc21 | 4.43 | -0.48 | 9.88 | 4.13 | 4.92 | 2.07 | 4.12 | 2.92 | 4.27 | 3.62 | -0.03 | 1.37 | 4.92 | 2.41 | 4.69 | -4.5 | 3.24 | 10.2 | 56.3 | -1.43
7 | CCn1c(-c2nonc2N)nc2c(C#CC(C)(C)O)ncc(OC[C@@H]3CCCN3)c21 | 2.18 | 0.87 | 3.35 | -0.63 | 0.58 | -1.52 | -0.07 | -0.64 | -0.07 | -0.42 | -4.39 | 0.04 | 1.01 | -0.13 | -0.81 | -2.82 | -5.08 | 1.88 | 9.59 | 0.26
